# Experimental data as given in PubChem BioAssay (Tox21).
# Values joined by “and” are separate entries in the source; they are usually repeats but may differ in a detail not shown here. Identical values can stand only once. Inconclusive results are not listed. Entries that show only a call come without a potency. Some structures have more than one record in an assay (separate samples or runs), and their calls can disagree. Active and inactive are the calls of the source. Unless noted, the call rests on the fitted dose curve; in most records, active means well fitted curve in the direction sought with a large enough effect in the repeat runs; inconclusive means weak or mixed curves; inactive means no such curve, though single readings can be large; an effect the other way counts as inactive or inconclusive.
# Columns and labels:
# [1] = qHTS assay to test for compound auto fluorescence at 535 nm (green) in HEK293 cells (AID 720680)
# [2] = qHTS assay to test for compound auto fluorescence at 460 nm (blue) in HEK293 cell free culture (AID 720681); further: potency means the concentration at half of the fitted maximal effect
# Outline: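 Blue fluorescence (Ex 405/Em 460 nm, triamterene-equivalent) was read immediately after pin transfer of compound or DMSO into medium (DMEM, 10% FBS) without cells.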
# [3] = qHTS assay to test for compound auto fluorescence at 535 nm (green) in HEK293 cell free culture (AID 720682)
# Outline: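 DMEM + 10% FBS, cell-free; cpd or DMSO pinned in; Ex485/Em535 read; output as fluorescein-equivalent signal.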
# [4] = qHTS assay to test for compound auto fluorescence at 590 nm (red) in HEK293 cell free culture (AID 720683)
# Outline: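 Red-channel autofluorescence of compounds in culture medium (DMEM, 10% FBS), no cells, measured at 540/590 nm. Rose Bengal sodium is the reference fluorophore for equivalence.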
# [5] = qHTS assay to test for compound auto fluorescence at 590 nm (red) in HepG2 cell free culture (AID 720684)
# Outline: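 Cell-free; medium MEM + 10% FBS; compound or DMSO added by pintool; read Ex 540/Em 590 nm; Rose Bengal sodium as red reference fluorophore.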
# [6] = qHTS assay to test for compound auto fluorescence at 460 nm (blue) in HepG2 cell free culture (AID 720685); further: potency means the concentration at half of the fitted maximal effect
# Outline: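 Cell-free plates of MEM plus 10% FBS received 23 nL compound or DMSO vehicle; blue-channel (405/460 nm) intensity scored against triamterene as reference fluorophore.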
# [7] = qHTS assay to test for compound auto fluorescence at 535 nm (green) in HepG2 cell free culture (AID 720686)
# [8] = qHTS assay to test for compound auto fluorescence at 460 nm (blue) in HepG2 cells (AID 720687); further: potency means the concentration at half of the fitted maximal effect
# Outline: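 Blue-channel autofluorescence (Ex/Em 405/460 nm, triamterene-equivalent) was measured after 1 hr compound exposure at 37 C, 5% CO2. Cells were HepG2, plated overnight at 37 C in MEM plus 10% FBS.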
# [9] = target: Glucocorticoid receptor (Homo sapiens) (UniProt P04150); test: qHTS assay to identify small molecule agonists of the glucocorticoid receptor (GR) signaling pathway (AID 720691; active means well fitted activation curve with a large enough effect in the signal ratio in the repeat runs, not every such curve was filed as active; the % refers to the signal ratio)
# Sequence of Glucocorticoid receptor (Homo sapiens) (P04150 whole entry, looked up): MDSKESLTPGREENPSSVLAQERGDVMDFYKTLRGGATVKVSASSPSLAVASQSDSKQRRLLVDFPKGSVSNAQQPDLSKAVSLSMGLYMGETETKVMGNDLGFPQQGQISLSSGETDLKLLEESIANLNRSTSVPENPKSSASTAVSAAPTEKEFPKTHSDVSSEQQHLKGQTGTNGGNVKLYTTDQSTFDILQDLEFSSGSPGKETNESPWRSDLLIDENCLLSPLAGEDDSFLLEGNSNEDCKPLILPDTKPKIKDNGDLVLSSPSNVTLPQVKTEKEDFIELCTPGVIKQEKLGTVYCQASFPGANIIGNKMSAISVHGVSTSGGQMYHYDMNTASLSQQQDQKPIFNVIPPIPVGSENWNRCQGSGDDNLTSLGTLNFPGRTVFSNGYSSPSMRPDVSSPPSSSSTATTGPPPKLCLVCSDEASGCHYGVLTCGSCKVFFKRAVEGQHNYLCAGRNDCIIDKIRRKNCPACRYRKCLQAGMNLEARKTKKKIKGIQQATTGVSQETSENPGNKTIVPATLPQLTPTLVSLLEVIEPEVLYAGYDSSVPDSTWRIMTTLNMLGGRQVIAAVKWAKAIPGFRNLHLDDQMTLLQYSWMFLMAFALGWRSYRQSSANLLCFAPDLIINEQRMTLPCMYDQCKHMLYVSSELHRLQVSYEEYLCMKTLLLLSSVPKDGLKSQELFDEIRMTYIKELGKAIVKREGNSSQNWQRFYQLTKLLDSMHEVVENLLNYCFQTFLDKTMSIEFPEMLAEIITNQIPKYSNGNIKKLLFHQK
# Outline: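 Compounds in DMSO, alongside positive controls, were added to GR-bla HeLa reporter cells and incubated 18 h at 37 C; GRE-driven beta-lactamase was detected by fluorescence after 2 h with FRET substrate at room temperature.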
# [10] = target: Glucocorticoid receptor (Homo sapiens) (UniProt P04150); test: qHTS assay to identify small molecule antagonists of the glucocorticoid receptor (GR) signaling pathway (AID 720692; active means well fitted inhibition curve with a large enough effect in the signal ratio in the repeat runs, not every such curve was filed as active; the % refers to the signal ratio)
# Outline: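 In a 1536-well cell format, compounds were added 4 h after seeding GR-bla HeLa cells, together with dexamethasone at 5 nM final; reporter activity was measured by FRET-substrate fluorescence following 18 h at 37 C.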
# [11] = qHTS assay to identify small molecule antagonists of the glucocorticoid receptor (GR) signaling pathway - cell viability counter screen (AID 720693); further: nearly all actives have a fitted effect of over 55% in size
# [12] = qHTS assay for identifying genotoxic compounds that show differential cytotoxicity against isogenic chicken DT40 cell lines with known DNA damage response pathways - wild type cell line (AID 743012); further: nearly all actives have a fitted effect of over 60% in size; further: potency means the concentration at half of the fitted maximal effect
# Outline: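 Viability of DNA repair-proficient chicken DT40 cells was assessed by CellTiter-Glo luminescence following 40 h compound exposure at 37 C/5% CO2.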
# [13] = qHTS assay for identifying genotoxic compounds that show differential cytotoxicity against isogenic chicken DT40 cell lines with known DNA damage response pathways - Rev3 mutant cell line (AID 743014); further: nearly all actives have a fitted effect of over 55% in size; further: potency means the concentration at half of the fitted maximal effect
# [14] = qHTS assay for identifying genotoxic compounds that show differential cytotoxicity against isogenic chicken DT40 cell lines with known DNA damage response pathways - Rad54/Ku70 mutant cell line (AID 743015); further: nearly all actives have a fitted effect of over 60% in size; further: potency means the concentration at half of the fitted maximal effect
# [15] = qHTS assay to identify small molecule antagonists of the androgen receptor (AR) signaling pathway - cell viability counter screen (AID 743033; further: nearly all actives have a fitted effect of over 45% in size; further: potency means the concentration at half of the fitted maximal effect)
# [16] = qHTS assay to identify small molecule antagonists of the androgen receptor (AR) signaling pathway using the MDA cell line - cell viability counter screen (AID 743041; further: nearly all actives have a fitted effect of over 45% in size)
# Outline: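 Viability read by CellTiter-Fluor fluorescence in the same wells as the antagonist screen, added after 15.5 h of a 16 h, 37C exposure. Human breast carcinoma MDA-kb2 AR-luc cells, compounds co-dosed with agonist R1881.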
# [17] = target: Androgen receptor (Homo sapiens) (UniProt P10275); test: qHTS assay to identify small molecule agonists of the androgen receptor (AR) signaling pathway (AID 743036; active means well fitted activation curve with a large enough effect in the signal ratio in the repeat runs, with a control signal flat, not every such curve was filed as active; the % refers to the signal ratio)
# Sequence of Androgen receptor (Homo sapiens) (P10275 whole entry, looked up): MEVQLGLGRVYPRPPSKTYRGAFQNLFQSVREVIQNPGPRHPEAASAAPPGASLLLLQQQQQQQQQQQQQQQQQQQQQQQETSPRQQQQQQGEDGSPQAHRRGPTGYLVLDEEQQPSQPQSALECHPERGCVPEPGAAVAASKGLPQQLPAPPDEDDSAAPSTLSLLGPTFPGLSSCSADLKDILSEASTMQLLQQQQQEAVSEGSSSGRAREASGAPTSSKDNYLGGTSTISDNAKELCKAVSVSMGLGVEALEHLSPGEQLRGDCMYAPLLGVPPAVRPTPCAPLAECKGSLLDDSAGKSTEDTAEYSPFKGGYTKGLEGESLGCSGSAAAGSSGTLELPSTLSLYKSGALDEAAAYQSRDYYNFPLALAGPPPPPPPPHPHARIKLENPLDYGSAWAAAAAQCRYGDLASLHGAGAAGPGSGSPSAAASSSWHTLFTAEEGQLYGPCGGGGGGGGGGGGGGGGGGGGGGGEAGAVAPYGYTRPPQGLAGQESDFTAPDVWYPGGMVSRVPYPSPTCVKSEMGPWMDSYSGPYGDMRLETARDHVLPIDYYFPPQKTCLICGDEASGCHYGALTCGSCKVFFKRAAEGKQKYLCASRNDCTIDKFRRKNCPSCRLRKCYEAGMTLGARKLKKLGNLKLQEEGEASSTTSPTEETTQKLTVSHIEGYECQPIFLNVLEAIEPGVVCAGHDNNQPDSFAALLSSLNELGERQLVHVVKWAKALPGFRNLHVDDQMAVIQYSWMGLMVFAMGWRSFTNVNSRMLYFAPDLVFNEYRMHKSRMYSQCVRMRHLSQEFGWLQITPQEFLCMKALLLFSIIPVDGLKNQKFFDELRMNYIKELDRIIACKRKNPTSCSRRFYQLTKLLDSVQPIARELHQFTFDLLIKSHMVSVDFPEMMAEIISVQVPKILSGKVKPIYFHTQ
# Outline: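 Screening used 2,000 AR-bla HEK293 cells per well, treated 16 h at 37C with test compounds in DMSO alongside positive and DMSO-only controls; beta-lactamase activity was then read by LiveBLAzer B/G FRET fluorescence after 2 h at room temperature.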
# [18] = target: Androgen receptor (Homo sapiens) (UniProt P10275); test: qHTS assay to identify small molecule agonists of the androgen receptor (AR) signaling pathway using the MDA cell line (AID 743040; further: nearly all actives have a fitted effect of over 20% in size)
# Outline: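 Luciferase agonist assay: 16 h compound exposure at 37C without CO2 in MDA-kb2 AR-luc cells, whose MMTV promoter responds to both AR and GR. Luminescence measured after 30 min room-temperature incubation with ONE-Glo.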
# [19] = target: Androgen receptor (Homo sapiens) (UniProt P10275); test: qHTS assay to identify small molecule antagonists of the androgen receptor (AR) signaling pathway using the MDA cell line (AID 743042; further: nearly all actives have a fitted effect of over 55% in size)
# Outline: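 Antagonist mode: compounds plus R1881 agonist added to MDA-kb2 AR-luc cells, incubated 16 h at 37C. Luciferase reporter luminescence quantified, with multiplexed CellTiter-Fluor readout for cell viability.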
# Tags describe the fitted curve by direction and shape or compound fluorescence and quenching.
Compound,Potency [1],Potency [2],Potency [3],Potency [4],Potency [5],Potency [6],Potency [7],Potency [8],Potency [9],Potency [10],Potency [11],Potency [12],Potency [13],Potency [14],Potency [15],Potency [16],outcome [17],Potency [18],Potency [19]
Cc1ccc(C)c(O)c1,inactive,inactive,inactive,inactive,inactive,inactive,inactive,inactive,inactive,inactive,inactive,inactive,inactive,inactive,inactive,inactive,,,
Brc1nc2ccccc2s1,inactive,inactive,inactive,inactive,inactive,inactive,inactive,inactive,inactive,inactive,inactive,inactive,inactive,inactive,inactive,inactive,,,
Nc1ccc(N)c(Cl)c1,inactive,inactive,inactive,inactive,inactive,inactive,inactive,inactive,inactive,inactive,inactive,68.5 µM (active) and inactive,61 µM (active) and inactive,,,,,,
O=C(CCCN1CCC(O)(c2ccc(Cl)cc2)CC1)c1ccc(F)cc1,inactive,inactive,inactive,inactive,inactive,inactive,inactive,inactive,inactive,,inactive,,3.35 µM (active) and 1.72 µM (active),5.96 µM (active) and 1.72 µM (active),inactive,inactive,,,
c1ccc2c(c1)ccc1cc3c(ccc4ccccc43)cc12,inactive,inactive,inactive,inactive,inactive,inactive,inactive,,inactive,inactive,inactive,inactive,inactive,,inactive,inactive,,,
CN(Cc1cnc2nc(N)nc(N)c2n1)c1ccc(C(=O)N[C@@H](CCC(=O)O)C(=O)O)cc1,inactive,39.8 µM (active),inactive,inactive,inactive,35.5 µM [fluorescent] (active),inactive,35.5 µM [fluorescent] (active),,,inactive,,11.9 nM (active) and 1.7 nM (active),13.3 nM (active) and 1.7 nM (active),0.0756 µM (active),inactive,inactive,inactive,inactive
NC[C@H](O)c1ccc(O)c(O)c1,inactive,inactive,inactive,inactive,inactive,inactive,inactive,inactive,inactive,inactive,inactive,,21.1 µM (active) and 17.2 µM (active),24.3 µM (active),inactive,inactive,,,
CCC(Cc1c(I)cc(I)c(N)c1I)C(=O)O (stereo not drawn),inactive,inactive,inactive,inactive,inactive,inactive,inactive,inactive,inactive,,inactive,,inactive,inactive,inactive,inactive,,,
